Assay results reported in PubChem BioAssay (EPA / NIEHS).
Several values for one entry are separate records, joined by “and”; a condition that tells them apart may be missing. Equal entries are not always repeated. Results filed as inconclusive are left out. A structure can be active in one record and inactive in another. Activity calls are given as the source filed them. The calls were made as follows, unless noted: active = hit-call score of the fitted dose curve at least 0.9, where 1 is the maximum; inactive = score below 0.9.

Experiments:
[1] = read-out: Interleukin 17A (IL17A), IL17A (gene 3605); experiment: BSK_BT_xIL17A: BioMAP Diversity Plus: BT Assay for Interleukin 17A (IL17A) Biomarker Activity (AID 2284229); conditions: primary human B cells with PBMC
Procedure, shortened: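 Luminex xMAP quantification of secreted IL-17A after 24 h chemical exposure of a primary human B cell/PBMC co-culture. Signal increases fitted relative to DMSO negative control.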

[2] = read-out: Tumor necrosis factor (Homo sapiens) (UniProt P01375); experiment: BSK_BT_xTNFa: BioMAP Diversity Plus: BT Assay for Tumor necrosis factor alpha (TNF-alpha) Biomarker Activity (AID 2284230); conditions: primary human B cells with PBMC
Procedure, shortened: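 Compounds were added to a B cell plus PBMC co-culture, and after 24 h secreted TNF-alpha was quantified with Luminex xMAP technology, with responses fitted upward from the DMSO control.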

[3] = read-out: Vascular cell adhesion molecule 1 (VCAM1), VCAM1 (gene 7412); experiment: BSK_MyoF_VCAM1: BioMAP Diversity Plus: MyoF Assay for Vascular cell adhesion molecule 1 (VCAM1) Biomarker Activity (AID 2284231); conditions: primary human lung fibroblasts
Procedure, shortened: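 ELISA readout of VCAM-1 on human lung fibroblast cultures 24 hours after dosing, analyzed for signal gain relative to DMSO. Overt cytotoxicity was checked by sulforhodamine B total-protein staining in parallel cultures.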

[4] = read-out: Interleukin 17F (IL17F), IL17F (gene 112744); experiment: BSK_BT_xIL17F: BioMAP Diversity Plus: BT Assay for Interleukin 17F (IL17F) Biomarker Activity (AID 2284243); conditions: primary human B cells with PBMC
Procedure, shortened: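 Human B cells co-cultured with PBMC; secreted IL-17F quantified by LumineX xMAP 24 hours after chemical dosing. Activity fitted in the positive direction against DMSO negative control as baseline.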

[5] = read-out: Actin alpha 1 (ACTA1), ACTA1 (gene 58); experiment: BSK_MyoF_ACTA1: BioMAP Diversity Plus: MyoF Assay for Actin alpha 1 (ACTA1) Biomarker Activity (AID 2284244); conditions: primary human lung fibroblasts
Procedure, shortened: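 MyoF fibroblast system (human lung); a-SMA quantified via ELISA at 24 h; DMSO-normalised, gain-of-signal endpoint.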

[6] = read-out: Basic fibroblast growth factor (bFGF), FGF2 (gene 2247); experiment: BSK_MyoF_bFGF: BioMAP Diversity Plus: MyoF Assay for Basic fibroblast growth factor (bFGF) Biomarker Activity (AID 2284246); conditions: primary human lung fibroblasts
Procedure, shortened: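 Fibroblasts from human lung, 24 h dosing. bFGF by ELISA; gain of signal over DMSO.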

[7] = read-out: Collagen IV, COL4A1 (gene 1282); experiment: BSK_MyoF_CollagenIV: BioMAP Diversity Plus: MyoF Assay for Collagen IV Biomarker Activity (AID 2284247); conditions: primary human lung fibroblasts
Procedure, shortened: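 Lung fibroblasts (human primary) treated with chemicals were assayed after 24 h for Collagen IV using an ELISA, with DMSO serving as negative control and baseline for a positive-direction fit.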

[8] = read-out: Monokine induced gamma interferon (MIG), CXCL9 (gene 4283); experiment: BSK_KF3CT_MIG: BioMAP Diversity Plus: KF3CT Assay for Monokine induced gamma interferon (MIG) Biomarker Activity (AID 2284248); conditions: primary human keratinocytes with fibroblasts
Procedure, shortened: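 Parallel cultures were stained with SRB (560 nm) to check cytotoxicity. MIG was quantified by ELISA in a primary human skin keratinocyte/fibroblast co-culture 24 h post-dosing, with gain of signal fitted relative to DMSO.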

[9] = read-out: Vascular cell adhesion molecule 1 (VCAM1), VCAM1 (gene 7412); experiment: BSK_BF4T_VCAM1: BioMAP Diversity Plus: BF4T Assay for Vascular cell adhesion molecule 1 (VCAM1) Biomarker Activity (AID 2284249); conditions: primary human bronchial epithelial cells with fibroblasts
Procedure, shortened: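 Cell-surface VCAM-1 quantified by ELISA after 24 h chemical exposure of human bronchial epithelial/dermal fibroblast co-cultures, with SRB staining in parallel wells for cytotoxicity; DMSO baseline, positive-direction fitting.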

[10] = read-out: Plasminogen activator inhibitor-1 (PAI1), SERPINE1 (gene 5054); experiment: BSK_KF3CT_PAI1: BioMAP Diversity Plus: KF3CT Assay for Plasminogen activator inhibitor-1 (PAI1) Biomarker Activity (AID 2284252); conditions: primary human keratinocytes with fibroblasts
Procedure, shortened: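 In this co-culture of primary human keratinocytes and foreskin fibroblasts, PAI-1 was measured by ELISA at 24 h and fitted upward from DMSO.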

[11] = read-out: Monocyte Chemoattractant Protein-1 (MCP1), CCL2 (gene 6347); experiment: BSK_IMphg_MCP1: BioMAP Diversity Plus: IMphg Assay for Monocyte Chemoattractant Protein-1 (MCP1) Biomarker Activity (AID 2284253); conditions: primary human endothelial cells with macrophages
Procedure, shortened: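 ELISA readout of MCP-1 at 24 hours in IMphg co-cultures of venular endothelial cells and macrophages, normalised to DMSO; parallel cultures stained with sulforhodamine B for overt cytotoxicity.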

[12] = read-out: Interleukin-8 (IL8), CXCL8 (gene 3576); experiment: BSK_KF3CT_IL8: BioMAP Diversity Plus: KF3CT Assay for Interleukin-8 (IL8) Biomarker Activity (AID 2284254); conditions: primary human keratinocytes with fibroblasts
Procedure, shortened: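 IL-8 by ELISA in primary human skin co-culture (keratinocytes plus fibroblasts) 24 h post-dose, DMSO as baseline. Cytotoxicity assessed in parallel by sulforhodamine B total-protein staining.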

[13] = CCTE_Mundy_HCI_hNP1_Casp3_7: CCTE's Caspase-Glo 3/7 Assay in human neuroprogenitor cells for Apoptosis, Mundy Lab (AID 2284240)
Procedure, shortened: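 Luminescent caspase-3/7 readout, 26.5 h post-dose, in human neural progenitor cells from WA09 embryonic stem cells. Cells grew 40–44 h at 37 °C, 5% CO2 before chemical addition. Activity analysed as signal increase over DMSO baseline.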

[14] = CCTE_Mundy_HCI_hNP1_CellTiter: CCTE's Cell Titer-Glo 2 Assay in human neuroprogenitor cells for Viability, Mundy Lab (AID 2284241; active = hit-call score of the fitted dose curve at least 0.9, where 1 is the maximum)
Procedure, shortened: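 Viability read as luminescent ATP content (CellTiter-Glo, 30 min room temperature) twenty-four hours after dosing, relative to DMSO. Cells: WA09-derived hNP1 neuroprogenitors on poly-L-ornithine/laminin, plated 40 to 44 hours before chemical.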

[15] = UKN2_HCS_IMR90_cell_viability: Viability Assessment in the University of Konstanz (UKN) Leist Lab Neural Crest Cell Migration Assay in human induced IMR90 Pluripotent Stem Cells (UKN2) (AID 2284233);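 also: cells exposed to compound for 24 h after a 24 h migration phase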
Procedure, shortened: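 Viability read as calcein-AM fluorescence by high-content imaging, Hoechst co-stain, 30 min. Human iPSC (IMR90) neural crest cells had migrated 24 h into stopper-defined gaps before 24 h chemical exposure. Fitted bidirectionally relative to DMSO.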

[16] = CCTE_Mundy_HCI_Cortical_NOG_BPCount: CCTE's Neurite Outgrowth Assay in rat cortical cells for Branch Point Count, Mundy Lab (AID 2284237)
Procedure, shortened: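 Measured 50.33 h after dosing, this morphology endpoint uses rat primary cortical cultures labelled for betaIII-tubulin. Branch points are quantified by high-content imaging, with DMSO as negative control and baseline.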

[17] = CCTE_Mundy_HCI_Cortical_Synap_Neur_Matur_NeuronCount: CCTE's Synaptogenesis and Neurite Maturation Assay in rat cortical cells for Neuron Count, Mundy Lab (AID 2284242; active = hit-call score of the fitted dose curve at least 0.9, where 1 is the maximum;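 also: hits reduce neuron count versus DMSO baseline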)
Procedure, shortened: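 Measured at DIV 12: fluorescently labelled neurons (Hoechst nuclei, MAP2) in rat primary cortical cultures, counted by high-content imaging. AraC suppressed glia from DIV 5; DMSO served as negative control.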

Measured: AC50

Sequence of Tumor necrosis factor (Homo sapiens) (P01375 whole entry, looked up): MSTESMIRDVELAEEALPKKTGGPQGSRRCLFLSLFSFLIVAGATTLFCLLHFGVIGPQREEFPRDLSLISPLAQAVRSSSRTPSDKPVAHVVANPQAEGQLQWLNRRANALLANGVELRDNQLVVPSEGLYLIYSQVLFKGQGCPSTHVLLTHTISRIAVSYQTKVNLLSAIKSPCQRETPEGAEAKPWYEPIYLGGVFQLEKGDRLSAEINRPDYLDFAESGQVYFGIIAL

CC(C)Nc1ccc(Nc2ccccc2)cc1
active: [1] 3.17 µM | [2] 5 µM | [3] 20 µM | [4] 4.55 µM | [5] 22.7 µM | [6] 30.5 µM | [7] 20 µM

CCOP(=S)(OCC)SCSc1ccc(Cl)cc1
inactive: [1] | [2] | [3] | [4] | [6]
active: [5] 3.97 µM | [7] 0.0408 µM

CCOP(=S)(OCC)SCS(=O)(=O)CC
inactive: [1] | [2] | [3] | [4] | [5] | [6] | [7]

Cc1ccc2c(c1N)C(=O)c1ccccc1C2=O
active: [2] 20 µM | [4] 20 µM
inactive: [1] | [3] | [5] | [6] | [7]

Nc1ccc([N+](=O)[O-])cc1Cl
inactive: [1] | [2] | [3] | [4] | [5] | [6] | [7]

OCC(F)(F)OC(F)(F)C(F)(F)OC(F)(F)C(F)(F)OC(F)(F)CO
active: [3] 41.2 µM | [4] 22.8 µM and 20.7 µM | [5] 20.5 µM and 30 µM | [11] 7.09 µM
inactive: [1] | [2] | [3] | [6] | [7] | [8] | [9] | [10] | [11] | [12]

c1ccc2c(c1)sc1ccccc12
inactive: [1] | [2] | [3] | [4] | [5] | [6] | [7]

C=CC(=O)OCC(F)(F)C(F)F
active: [1] 30 µM and 31.8 µM | [2] 30 µM and 29.8 µM | [3] 44.1 µM and 32.7 µM | [4] 12.4 µM and 21.8 µM | [5] 48.8 µM and 46.5 µM | [7] 45.7 µM | [8] 52.2 µM | [9] 30 µM
inactive: [13] | [14] | [6] | [7] | [8] | [9] | [10] | [11] | [12]

O=C(O)C(F)(OC(F)(F)C(F)(F)C(F)(F)F)C(F)(F)F (stereo not given)
active: [2] 6.18 µM | [17] 6.27 µM
inactive: [1] | [2] | [3] | [15] | [16] | [13] | [14] | [4] | [5] | [6] | [7] | [8] | [9] | [10] | [11] | [12]

FC(F)(F)C(F)(C(F)(F)F)C(F)(F)C(F)(F)CC1CO1 (stereo not given)
inactive: [1] | [2] | [3] | [13] | [14] | [4] | [5] | [6] | [7] | [8] | [9] | [10] | [11] | [12]
